Compounds without any hit were thinned out: in the full panel of roughly 79,000, 15% have a hit. A number with no mark means an inactive call. The source made the active and inactive calls. Cut-off read from the data, not from the text of the source: active = growth inhibition above about 70%; inactive = the rest.
How the values were obtained:
[1] = NCI Yeast Anticancer Drug Screen. Data for the rad50 strain (AID 155);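 note: 0% = growth of vehicle-only cultures of the same strain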; settings: S. cerevisiae rad50 strain growth inhibition; at 50.0 µM; active compounds read high
Summary of the method: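 Cells are treated with compound, grown, and their growth is then scored against vehicle-only cultures of the same repair-deficient yeast strain.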

[2] = NCI Yeast Anticancer Drug Screen. Data for the mec2-1 strain (AID 157); settings: S. cerevisiae mec2-1 strain, at 50.0 µM, active compounds read high
Summary of the method: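 Readout is yeast growth inhibition, normalised to vehicle-treated controls, in the mec2-1 strain exposed to compound.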

[3] = NCI Yeast Anticancer Drug Screen. Data for the sgs1 mgt1 strain (AID 161);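 note: 0% = growth of cultures given vehicle only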; settings: S. cerevisiae sgs1 mgt1 strain, at 50.0 µM, active compounds read high
Summary of the method: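 Compounds are added to genetically altered yeast, and growth is compared with cultures given vehicle alone to give percent inhibition.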

[4] = NCI Yeast Anticancer Drug Screen. Data for the cln2 rad14 strain (AID 165);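 note: 0% = growth equal to vehicle treated cultures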; settings: S. cerevisiae cln2 rad14 strain, at 50.0 µM, active compounds read high
Summary of the method: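 Relative to vehicle controls, growth inhibition of compound-treated cln2 rad14 yeast was recorded.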

[5] = NCI Yeast Anticancer Drug Screen. Data for the bub3 strain (AID 167); settings: S. cerevisiae bub3 mutant strain, at 50.0 µM, active compounds read high
Summary of the method: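 Part of a panel of yeast mutants defective in DNA damage repair or cell cycle regulation. Each strain is grown with compound, and inhibition is calculated relative to solvent-treated cultures.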

[6] = NCI Yeast Anticancer Drug Screen. Data for the mlh1 rad18 strain (AID 175); settings: S. cerevisiae mlh1 rad18 strain growth inhibition; at 50.0 µM; active compounds read high
Summary of the method: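 Test agents were incubated with a yeast strain of defined genotype (DNA damage repair defect). Inhibition of growth was derived by comparison with vehicle-exposed cultures.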

SMILES | growth inhibition [1] | growth inhibition [2] | growth inhibition [3] | growth inhibition [4] | growth inhibition [5] | growth inhibition [6]
CC(=S)NC(=O)Nc1cccc2ccccc12 | 19.2% | -8.45% | 2.4% | -50.6% | -10.2% | 10.8%
Cc1c(N=Nc2cccc(Cl)c2)c(-c2ccccc2)nn1C(N)=S | 80.3% (active) | 45% | 96.8% (active) | 12.4% | 91.5% (active) | 92.5% (active)
CCOC(=O)/C(C#N)=C/Nc1c(C)n(C)n(-c2ccccc2)c1=O | 0.95% | 10.3% | 6.75% | 16.4% | -0.85% | 13.6%
Brc1ccccc1N=Nc1ccccc1Br | -13.6% | 3.95% | 0.6% | -18.6% | -8.5% | -20.5%
O=c1[nH]cc(CNC2CCCCC2)c(=O)[nH]1 | 21.5% | -9.35% | 7.65% | -0.2% | 4.6% | 8.2%
CC(C)(CO)N1CCN(C(=S)Nc2ccccc2)CC1 | 17.9% | -2.6% | -0.3% | -1.9% | -10.8% | 17.8%
CCCC(O)CN (stereo not given) | -5.65% | 18.2% | -12.7% | 9.4% | -0.85% | 24.9%
C=C1C2CC(OC(C)=O)C3(C)C(c4ccoc4)OC(=O)[C@@H](O)[C@]13OC1C[C@H](OC(C)=O)C(C)(C)[C@H](C(O)C(=O)OC)[C@]12C (stereo not given in full) | -11.8% | -34.4% | 2.4% | 3.45% | -8.1% | 0.25%
COCC/C=C/CCl | -8.75% | -22.6% | -8.35% | -8.95% | -7.65% | 5.1%
CCCC(=O)CC(C)C(=O)C(=O)NC12CC3CC(CC(C3)C1)C2 (stereo not given) | 14.6% | 8.35% | 13.4% | 20.2% | 4.4% | 30.3%
O=C(O)c1c(F)c(F)c(-c2c(F)c(F)c(C(=O)O)c(C(=O)O)c2F)c(F)c1C(=O)O | 1.5% | 5.5% | -5% | 7.05% | 0.55% | -6.45%
CCC(CO)(C(=O)O)c1ccccc1 (stereo not given) | 1.85% | 22.2% | 4.95% | 46.9% | 4.6% | 2.3%
CCN(CC)C(=O)CNC(=O)C(c1ccccc1)c1ccccc1 | 4.25% | -6.2% | 1.4% | -9.7% | 6.35% | -8.05%
Cc1ccc2c(c1)c(C)c(C)c(=O)n2C | 21.2% | -8.7% | -1.5% | 13.2% | 1.9% | 10.1%
CN(C)C=NCCN1CCOCC1 | 9.3% | 15.1% | 26.8% | 5.55% | -7.1% | -47.6%
COc1ccc2[nH]c3c(c2c1)-c1ncncc1CC3 | 37.4% | -9.65% | -3.7% | 6.1% | 40.4% | 24.4%
CC(C)CC(NC(c1ccccc1)P(=O)(O)O)C(=O)O (stereo not given) | -4.15% | -13.2% | -22.1% | -9% | -8.3% | -27.1%
Clc1ccc(Cl)nc1 | -8.25% | -8.25% | -8.2% | -13.7% | 2.75% | 5.45%
Cc1ccc(S(=O)(=O)N2CC(CCl)N(S(=O)(=O)c3ccc(C)cc3)CC2CCl)cc1 (stereo not given) | 28.5% | 7.45% | 20.6% | 10.4% | 4.35% | 20.9%
CCCCCCCCCCCCCCCC(=O)O (tested in a mixture with another compound) | 7.65% | -1.5% | -18.2% | 33.8% | 12.1% | -11.4%

SMILES | growth inhibition [1] | growth inhibition [2] | growth inhibition [3] | growth inhibition [4] | growth inhibition [5] | growth inhibition [6]
O=C(/C=C(\O)C(=O)O)/C=C(\O)c1ccc(Cl)cc1 | -15.7% | 0.7% | -27.4% | -10.4% | -23.8% | -31.5%
Sc1ccccc1N=Cc1ccc(C=Nc2ccccc2S)cc1 | -15.8% | -8.05% | 7.1% | 18.8% | 4.45% | -3.75%
N#Cc1ccc[n+](Cc2c(Cl)cccc2Cl)c1 | 6.6% | 28.9% | 23.2% | 5.8% | 20.6% | 44.1%
CCc1nc(N)nc(N)c1-c1ccc2c(c1)nnn2C | 19.9% | 14.8% | 9.05% | -9.75% | 11.6% | 17.9%
CC(C)C1OC2OCCCC2C(C(C)C)O1 (stereo not given) | 17.2% | -5.85% | 8.15% | -11.9% | -22.1% | 11%
CCOC(CS(=O)(=O)CC(N)=O)OCC | 6.3% | 0.45% | -3.75% | -29.4% | -11.8% | 5.8%
COc1cc(CC(=O)c2ccc3c(c2)OCO3)cc(OC)c1OC | -9.95% | -5.15% | -8.95% | -15.5% | 4.75% | -25.3%
CC1(C)OC2C(C(=O)O)OC(n3cnc4c(N)ncnc43)C2O1 (stereo not given) | -3.35% | -12.2% | -9.7% | -2.05% | -21.6% | -0.7%
NS(=O)(=O)c1ccc(N=Nc2nc3[nH]c(=O)[nH]c(=O)c3[nH]2)cc1 | 22.3% | -9.2% | 3.05% | -4.85% | -7.2% | 18.6%
CC/C(=N\N=C(/CC)c1cccs1)c1cccs1 | 25.5% | -6.4% | -10.7% | 3.35% | 13.1% | -3.75%
CCCOC(=O)c1cc(C(=CCC[C@H]2CC[C@@]3(C)[C@@H](CC[C@@H]4[C@@H]3CC[C@]3(C)[C@@H](C(C)CCCC(C)C)CC[C@@H]43)C2)c2cc(Cl)c(O)c(C(=O)OCCC)c2)cc(Cl)c1O (stereo not given in full) | 8.7% | -9.05% | -0.55% | 5.65% | -4.05% | -45%
O=C1CC(c2ccccc2)Oc2cc(O)cc(O)c21 (stereo not given) | 9.1% | -30.8% | 9.2% | 22.6% | -14.4% | 16.7%
COCCCCCC(=O)OC | 5.05% | 17.1% | 6.4% | 4.5% | -7% | 0.5%
N#C/C(c1nc2ccccc2[nH]1)=c1\s/c(=C(/N)O)c(=N)n1-c1ccccc1 | -31.6% | -26% | -32.4% | -30.1% | -34.1% | -47.6%
COc1cc(C)c2cc(C)cc(C)c2n1 | 3.4% | 6.05% | 1.65% | -17.9% | 3.9% | 7.85%
C=C(C)C(=O)OCCN(CC)CC | 33.9% | -4.15% | 17.7% | 23.6% | 11.4% | 23.5%
O=C(NC(=O)c1ccccc1[N+](=O)[O-])Nc1ccc(Oc2ncc(Br)cn2)c(Cl)c1 | -1.35% | -30.8% | -19.4% | 0.6% | -9.25% | -56.8%
N#C/C(=C\N1CCNC1=S)C(=O)c1ccc2ccccc2c1 | 23.1% | 1.75% | -1.7% | 0.55% | 14.7% | 11.6%
COC(=O)/N=c1\cc(N2CC=CCC2)nc(N)n1O | -5.85% | -10.7% | -21.2% | 18.9% | -10.8% | 5.4%
O=C1c2ccccc2C(=O)N1C/C=C/CN1C(=O)c2ccccc2C1=O | 6.85% | -5.7% | 12.2% | -9.4% | 8.05% | 2.5%

Reference: PubChem BioAssay (NCI)
